# The supplement of paper PMC6992640
# ± gives the standard deviation of the averaged measurements.
# What was measured:
# HCI01 [1] = cells of a triple-negative basal-like breast cancer xenograft; experiment: cell viability (% of vehicle); higher = less cytotoxic; settings: 10 µM; 72 h
# HCI11 = cells of an ER-positive luminal breast cancer xenograft; experiment: as above; settings: 10 µM; 72 h
# HCI16 = cells of a triple-negative basal-like breast cancer xenograft; experiment: as above; settings: 10 µM; 72 h
# WHIM2 = cells of a triple-negative basal-like breast cancer xenograft; experiment: as above; settings: 10 µM; 72 h
# WHIM30 = cells of a triple-negative basal-like breast cancer xenograft; experiment: as above; settings: 10 µM; 72 h
# HCI03 = cells of an ER-positive luminal breast cancer xenograft; experiment: as above; settings: 10 µM; 72 h
# HCI09 = cells of a triple-negative luminal androgen receptor type breast cancer xenograft; experiment: as above; settings: 10 µM; 72 h
# HCI13 = cells of an ER-positive luminal breast cancer xenograft; experiment: as above; settings: 10 µM; 72 h
# UCD52 [2] = cells of a triple-negative basal-like breast cancer xenograft; experiment: as above; settings: 10 µM; 72 h
# HCI01 [3] = experiment: cell viability of combination (% of vehicle); higher = less cytotoxic; settings: 1 µM; 72 h; partner dose: 10 nM
# Experimental: (§1)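 PDX cells were treated for 72 h with each drug at 1 µM plus carfilzomib (10 nM; 100 nM for WHIM2). Luciferase viability is expressed as percent of vehicle.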
# UCD52 [4] = experiment: as above; settings: 1 µM; 72 h; partner dose: 10 nM
# Experimental: as §1
smiles,measurement,setting,value
O=C(C=CC=Cc1ccc2c(c1)OCO2)N1CCCCC1 [Piperine],cell viability,HCI01 [1],158 ± 4
same,cell viability,HCI11,134
same,cell viability,HCI16,131
same,cell viability,WHIM2,117 ± 0.57
same,cell viability,WHIM30,111.83 ± 0.044
Cl.Nc1ccc(N=Nc2ccccc2)c(N)n1 [Phenazopyridine HCl],cell viability,HCI01 [1],196 ± 12
same,cell viability,HCI11,136
same,cell viability,HCI16,200
same,cell viability,WHIM2,191 ± 47
N#CCC(C1CCCC1)n1cc(-c2ncnc3[nH]ccc23)cn1 (stereo unspecified),cell viability,HCI03,185
same,cell viability,HCI09,106 ± 19
same,cell viability,HCI11,129
same,cell viability,HCI13,76.1 ± 14
same,cell viability,HCI16,106
same,cell viability,UCD52 [2],117.7 ± 0.47
same,cell viability,WHIM2,134 ± 12
same,cell viability,WHIM30,187.4 ± 1.7
O=C(CCCCCCNC(=O)c1cnc(N(c2ccccc2)c2ccccc2)nc1)NO [Rocilinostat (ACY-1215)],cell viability,HCI03,108
same,cell viability,HCI09,45.1 ± 28
same,cell viability,HCI13,49.3 ± 7.8
same,cell viability,WHIM2,51.2 ± 8.8
Nc1nc(NC2CC2)c2ncn(C3C=CC(CO)C3)c2n1.O=S(=O)(O)O (stereo unspecified) [Abacavir sulfate],cell viability,HCI01 [1],161 ± 13
same,cell viability,HCI11,139
same,cell viability,HCI13,134 ± 16
same,cell viability,HCI16,157
same,cell viability,UCD52 [2],196 ± 5.3
same,cell viability,WHIM2,128 ± 5.2
CC(C)Cc1ccc(C(C)C(=O)O)cc1.NCCCCC(N)C(=O)O (stereo unspecified) [Ibuprofen Lysine],cell viability,HCI03,130
same,cell viability,HCI09,106 ± 12
same,cell viability,HCI11,138
same,cell viability,HCI13,131 ± 6.2
same,cell viability,HCI16,162
same,cell viability,UCD52 [2],132 ± 29
same,cell viability,WHIM2,84.8 ± 3.6
same,cell viability,WHIM30,170 ± 23
CC[C@@]1(O)C(=O)OCc2c1cc1n(c2=O)Cc2cc3c(CN(C)C)c(O)ccc3nc2-1 [Topotecan] + CC(C)C[C@H](NC(=O)[C@H](CCc1ccccc1)NC(=O)CN1CCOCC1)C(=O)N[C@@H](Cc1ccccc1)C(=O)N[C@@H](CC(C)C)C(=O)[C@@]1(C)CO1 [Carfilzomib],cell viability of combination,HCI01 [3],56.9
same,cell viability of combination,UCD52 [4],57.9
Cc1cc(Nc2ncc(Cl)c(Nc3ccccc3S(=O)(=O)C(C)C)n2)c(OC(C)C)cc1C1CCNCC1 + CC(C)C[C@H](NC(=O)[C@H](CCc1ccccc1)NC(=O)CN1CCOCC1)C(=O)N[C@@H](Cc1ccccc1)C(=O)N[C@@H](CC(C)C)C(=O)[C@@]1(C)CO1 [Carfilzomib],cell viability of combination,HCI01 [3],81.5
same,cell viability of combination,UCD52 [4],31.4
CC[C@@H]1/C=C(\C)C[C@H](C)C[C@H](OC)[C@H]2O[C@@](O)(C(=O)C(=O)N3CCCC[C@H]3C(=O)O[C@H](/C(C)=C/[C@@H]3CC[C@H](Cl)[C@H](OC)C3)[C@H](C)[C@@H](O)CC1=O)[C@H](C)C[C@@H]2OC [Pimecrolimus] + CC(C)C[C@H](NC(=O)[C@H](CCc1ccccc1)NC(=O)CN1CCOCC1)C(=O)N[C@@H](Cc1ccccc1)C(=O)N[C@@H](CC(C)C)C(=O)[C@@]1(C)CO1 [Carfilzomib],cell viability of combination,HCI01 [3],95.7
same,cell viability of combination,UCD52 [4],49.2
CC(=Cc1ccccc1)C=C1SC(=S)N(CC(=O)O)C1=O [Epalrestat],cell viability,HCI03,112
same,cell viability,HCI11,96.4
same,cell viability,HCI13,170 ± 10
same,cell viability,HCI16,102
same,cell viability,UCD52 [2],102 ± 11
same,cell viability,WHIM30,134 ± 29
Cc1nc(-c2ccc(OCC(C)C)c(C#N)c2)sc1C(=O)O [Febuxostat],cell viability,HCI16,191
CC1CC(=O)NN=C1c1ccc(NN=C(C#N)C#N)cc1 (stereo unspecified) [Levosimendan] + CC(C)C[C@H](NC(=O)[C@H](CCc1ccccc1)NC(=O)CN1CCOCC1)C(=O)N[C@@H](Cc1ccccc1)C(=O)N[C@@H](CC(C)C)C(=O)[C@@]1(C)CO1 [Carfilzomib],cell viability of combination,HCI01 [3],74.1
same,cell viability of combination,UCD52 [4],61.5
CCCCc1oc2ccc(NS(C)(=O)=O)cc2c1C(=O)c1ccc(OCCCN(CCCC)CCCC)cc1.Cl [Dronedarone HCl] + CC(C)C[C@H](NC(=O)[C@H](CCc1ccccc1)NC(=O)CN1CCOCC1)C(=O)N[C@@H](Cc1ccccc1)C(=O)N[C@@H](CC(C)C)C(=O)[C@@]1(C)CO1 [Carfilzomib],cell viability of combination,HCI01 [3],92.3
same,cell viability of combination,UCD52 [4],59.9
Cc1nc(Nc2ncc(C(=O)Nc3c(C)cccc3Cl)s2)cc(N2CCN(CCO)CC2)n1 + CC(C)C[C@H](NC(=O)[C@H](CCc1ccccc1)NC(=O)CN1CCOCC1)C(=O)N[C@@H](Cc1ccccc1)C(=O)N[C@@H](CC(C)C)C(=O)[C@@]1(C)CO1 [Carfilzomib],cell viability of combination,HCI01 [3],61.3
same,cell viability of combination,UCD52 [4],32.4
Cn1nnc(-c2ccc(-c3ccc(N4CC(CO)OC4=O)cc3F)cn2)n1 (stereo unspecified) [Tedizolid],cell viability,HCI11,107
same,cell viability,HCI16,170
same,cell viability,WHIM2,157 ± 57
CC1=CC(=O)c2ccccc2C1=O [Menadione] + CC(C)C[C@H](NC(=O)[C@H](CCc1ccccc1)NC(=O)CN1CCOCC1)C(=O)N[C@@H](Cc1ccccc1)C(=O)N[C@@H](CC(C)C)C(=O)[C@@]1(C)CO1 [Carfilzomib],cell viability of combination,HCI01 [3],78.2
same,cell viability of combination,UCD52 [4],62
CC(C)(C)c1ccc(C(O)CCCN2CCC(C(O)(c3ccccc3)c3ccccc3)CC2)cc1 (stereo unspecified) [Terfenadine] + CC(C)C[C@H](NC(=O)[C@H](CCc1ccccc1)NC(=O)CN1CCOCC1)C(=O)N[C@@H](Cc1ccccc1)C(=O)N[C@@H](CC(C)C)C(=O)[C@@]1(C)CO1 [Carfilzomib],cell viability of combination,HCI01 [3],77.1
same,cell viability of combination,UCD52 [4],64.9
CC(NCc1ccc(OCc2cccc(F)c2)cc1)C(N)=O.CS(=O)(=O)O (stereo unspecified) [Safinamide Mesylate],cell viability,HCI11,161
same,cell viability,HCI13,191 ± 36
same,cell viability,UCD52 [2],190 ± 11
same,cell viability,WHIM2,184 ± 45
CC(=O)Oc1ccccc1C(=O)Nc1ncc([N+](=O)[O-])s1 [Nitazoxanide],cell viability,HCI09,161 ± 140
same,cell viability,HCI11,168
same,cell viability,HCI16,128
same,cell viability,UCD52 [2],154 ± 8.6
Oc1ccc(C=Cc2cc(O)cc(O)c2)cc1 [Resveratrol],cell viability,HCI09,196 ± 110
same,cell viability,HCI16,174
same,cell viability,WHIM2,191 ± 54
Cc1ccc(-n2[nH]c(C)c(NN=C3C=CC=C(c4cccc(C(=O)O)c4)C3=O)c2=O)cc1C [Eltrombopag] + CC(C)C[C@H](NC(=O)[C@H](CCc1ccccc1)NC(=O)CN1CCOCC1)C(=O)N[C@@H](Cc1ccccc1)C(=O)N[C@@H](CC(C)C)C(=O)[C@@]1(C)CO1 [Carfilzomib],cell viability of combination,HCI01 [3],74.8
same,cell viability of combination,UCD52 [4],58.8
Cc1oncc1C(=O)Nc1ccc(C(F)(F)F)cc1 [Leflunomide],cell viability,HCI11,194
Oc1c(Cl)cc(Cl)c2cccnc12 [Chloroxine] + CC(C)C[C@H](NC(=O)[C@H](CCc1ccccc1)NC(=O)CN1CCOCC1)C(=O)N[C@@H](Cc1ccccc1)C(=O)N[C@@H](CC(C)C)C(=O)[C@@]1(C)CO1 [Carfilzomib],cell viability of combination,HCI01 [3],79.4
same,cell viability of combination,UCD52 [4],62.4
Cc1c(C(=O)NN2CCCCC2)nn(-c2ccc(Cl)cc2Cl)c1-c1ccc(Cl)cc1 [Rimonabant] + CC(C)C[C@H](NC(=O)[C@H](CCc1ccccc1)NC(=O)CN1CCOCC1)C(=O)N[C@@H](Cc1ccccc1)C(=O)N[C@@H](CC(C)C)C(=O)[C@@]1(C)CO1 [Carfilzomib],cell viability of combination,HCI01 [3],78.4
same,cell viability of combination,UCD52 [4],63
c1cn2cc(-c3ccc4cn[nH]c4c3)nc(Nc3ccc(N4CCOCC4)cc3)c2n1,cell viability,HCI11,125
same,cell viability,HCI16,86.2
O=C(O)CO.[NH2-].[NH2-].[Pt+2] [Nedaplatin] + CC(C)C[C@H](NC(=O)[C@H](CCc1ccccc1)NC(=O)CN1CCOCC1)C(=O)N[C@@H](Cc1ccccc1)C(=O)N[C@@H](CC(C)C)C(=O)[C@@]1(C)CO1 [Carfilzomib],cell viability of combination,HCI01 [3],71.6
same,cell viability of combination,UCD52 [4],68.8
O=C(Nc1nc2cccc(-c3ccc(CN4CCS(=O)(=O)CC4)cc3)n2n1)C1CC1,cell viability,HCI09,186 ± 51
same,cell viability,WHIM30,147 ± 9.8
"CC=C1NC(=O)C2CSSCCC=CC(CC(=O)NC(C(C)C)C(=O)N2)OC(=O)C(C(C)C)NC1=O (stereo unspecified) [Romidepsin (FK228, depsipeptide)]",cell viability,HCI03,177
same,cell viability,HCI09,77.5 ± 29
same,cell viability,HCI13,66.1 ± 6.7
same,cell viability,WHIM2,34.4 ± 4.2
O=c1c(-c2ccc(O)cc2)coc2cc(O)cc(O)c12 [Genistein],cell viability,HCI03,160
same,cell viability,HCI11,129
same,cell viability,HCI16,183
same,cell viability,UCD52 [2],189 ± 34
same,cell viability,WHIM2,121 ± 5.2
COc1ccc(CN2CCN(C(c3ccc(F)cc3)c3ccc(F)cc3)CC2)c(OC)c1OC.Cl.Cl [Lomerizine HCl] + CC(C)C[C@H](NC(=O)[C@H](CCc1ccccc1)NC(=O)CN1CCOCC1)C(=O)N[C@@H](Cc1ccccc1)C(=O)N[C@@H](CC(C)C)C(=O)[C@@]1(C)CO1 [Carfilzomib],cell viability of combination,HCI01 [3],91.1
same,cell viability of combination,UCD52 [4],57.7
C=CC(=O)N1CCC(Oc2cc3c(Nc4ccc(Cl)c(Cl)c4F)ncnc3cc2OC)CC1 [Poziotinib] + CC(C)C[C@H](NC(=O)[C@H](CCc1ccccc1)NC(=O)CN1CCOCC1)C(=O)N[C@@H](Cc1ccccc1)C(=O)N[C@@H](CC(C)C)C(=O)[C@@]1(C)CO1 [Carfilzomib],cell viability of combination,HCI01 [3],52.8
same,cell viability of combination,UCD52 [4],28.9
COc1ccc2cc1Oc1ccc(cc1)CC1c3c(cc4c(c3Oc3cc5c(cc3OC)CCN(C)C5C2)OCO4)CCN1C (stereo unspecified) [Cepharanthine] + CC(C)C[C@H](NC(=O)[C@H](CCc1ccccc1)NC(=O)CN1CCOCC1)C(=O)N[C@@H](Cc1ccccc1)C(=O)N[C@@H](CC(C)C)C(=O)[C@@]1(C)CO1 [Carfilzomib],cell viability of combination,HCI01 [3],76.2
same,cell viability of combination,UCD52 [4],45.8
COc1cccc(-c2ccc(NC(=O)C3=C(C(=O)O)CCC3)c(F)c2)c1 [Vidofludimus],cell viability,HCI11,99.5
